# Measured values taken from PubChem BioAssay AID1069 (NMMLSC, 2008).
# The source made the active and inactive calls.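 Rule for the calls: active = high combined rank on largest and smallest cell-count-weighted shift across three tests, rank score above 45, floors 50 and 25 (some results past the limit were not filed as active); inactive = the rest.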
# Assay: LNCaP granularity increase inducers, single-point recheck – cell-based, side scatter shift, flow cytometry, confirmation (AID 1069);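 note: LNCaP human prostate cancer cells in low-serum medium with charcoal-stripped FBS; percent of cells with raised granularity gated so DMSO controls show 10%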
# Conditions: LNCaP differentiation, 4 d, stronger effect = higher value
Structure (SMILES),side scatter shift (at 100 µM),"side scatter shift (side scatter shift, at 10 µM)"
Cn1c(=O)cc(SCC(=O)NCCCN2CCN(c3ccccc3F)CC2)c2ccccc21,70.5% (active),12.8%
O=C(CCN1C(=O)COc2ccccc21)NCCCN1CCN(c2ccc(F)cc2)CC1,45.3% (inactive),7.5%
C=CCn1c(=N)n(CC(O)COc2ccccc2OC)c2ccccc21 (stereo unspecified),13.8% (inactive),2.35%
